According to PubChem BioAssay (NCATS):
Inconclusive results are not listed. Activity calls are given as the source filed them. Unless noted, calls come from the whole dose curve; as a rule, active = well fitted curve in the direction sought with a large enough effect; inconclusive = small, poorly fitted or top-dose-only effect, or another doubt; inactive = no such curve, though single readings can be large; an effect the other way counts as inactive or inconclusive.

Legend:
[1] = qHTS to identify inhibitors of the type 1 interferon - major histocompatibility complex class I in skeletal muscle: primary screen against the NCATS Pharmaceutical Collection (AID 1347407);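 note: luminescence of HiBiT knocked into endogenous HLA-B as interferon-induced MHC class I level; % is set by controls: 0 for no effect and ±100 for the full control effect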
Procedure, shortened: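 Immortalized human myoblasts (C25cl48) with HiBiT knocked into endogenous HLA-B*08:01 were stimulated with 4.0 ng/ml IFN-beta and treated with compounds ([…] top 46 uM) for 24 hrs at 37 C. HiBiT lytic luminescence read.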

[2] = target: Protein phosphatase 1D (Homo sapiens) (UniProt O15297); experiment: RapidFire Mass Spectrometry qHTS Assay for Modulators of WT P53-Induced Phosphatase 1 (WIP1) (AID 1347424);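 note: amount of dephosphorylated VEPPL-S-QETFS peptide product formed by WIP1; series mostly up to about 63 µM; plate controls were DMSO wells for no effect and GSK830371 inhibitor control at 10 µM for full effect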
Protein phosphatase 1D (Homo sapiens), sequence (O15297 whole entry, looked up): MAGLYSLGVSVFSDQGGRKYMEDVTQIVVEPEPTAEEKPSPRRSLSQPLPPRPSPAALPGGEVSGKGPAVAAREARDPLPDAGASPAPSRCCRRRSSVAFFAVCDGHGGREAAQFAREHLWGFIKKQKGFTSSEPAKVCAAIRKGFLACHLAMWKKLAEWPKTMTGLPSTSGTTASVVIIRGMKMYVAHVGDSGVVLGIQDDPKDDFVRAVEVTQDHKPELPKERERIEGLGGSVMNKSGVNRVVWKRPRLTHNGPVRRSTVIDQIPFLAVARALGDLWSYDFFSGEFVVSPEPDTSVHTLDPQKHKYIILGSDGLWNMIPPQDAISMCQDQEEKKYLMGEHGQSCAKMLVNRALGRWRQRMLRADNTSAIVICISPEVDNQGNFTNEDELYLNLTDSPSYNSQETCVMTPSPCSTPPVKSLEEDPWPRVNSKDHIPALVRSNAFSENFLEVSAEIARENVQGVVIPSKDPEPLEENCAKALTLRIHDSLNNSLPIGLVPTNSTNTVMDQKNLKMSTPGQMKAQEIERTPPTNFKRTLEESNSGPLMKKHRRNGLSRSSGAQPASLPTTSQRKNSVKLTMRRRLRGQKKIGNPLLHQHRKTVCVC
Procedure, shortened: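 WIP1 (10 nM final) was preincubated 1 h at room temperature with compounds in Tris-HCl pH 7.5, 30 mM MgCl2, TCEP, EGTA, BSA; 2 uM VEPPL-pS-QETFS phosphopeptide was added for 5 min, quenched with formic acid, and dephosphorylated product quantified by RapidFire MS.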

[3] = target: Protein phosphatase 1D (Homo sapiens) (UniProt O15297); experiment: Rhodamine-PBP qHTS Assay for Modulators of WT P53-Induced Phosphatase 1 (WIP1) (AID 1347425); note: % of control where 0% means no effect
Procedure, shortened: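 Read-out: Rhodamine-PBP fluorescence (ex 525/em 598 nm) for released Pi, read each minute for 11 min after adding 10 uM VEPPL-pS-QETFS; signal taken as f1 minus pre-substrate f0. Enzyme 5 nM WIP1 with 1 hr room-temperature compound preincubation.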

[4] = Primary qHTS for inhibitors of SARS-S pseudo-typed particle cell entry (AID 1479145; calls by dose curve; note: nearly all actives have a fitted effect of over 45% in size)
[5] = Primary qHTS for Huh7 cytotoxicity: counterscreen for inhibitors of MERS-S pseudotyped particle cell entry (AID 1479147; calls by dose curve)
[6] = Primary qHTS for inhibitors of MERS-S pseudo-typed particle cell entry (AID 1479149; calls by dose curve; note: nearly all actives have a fitted effect of over 60% in size)
[7] = Primary qHTS for Vero E6 cytotoxicity: counterscreen for inhibitors of SARS-S pseudo-typed particle cell entry (AID 1479150; calls by dose curve)
[8] = target: Calcium and integrin-binding protein 1 (Homo sapiens) (UniProt Q99828); experiment: Primary qHTS for Identification of Calcium Integrin Binding Protein 1 (CIB1) Competitor (AID 1508620);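 note: GST tagged CIB1 binding a fluorescein labelled alphaIIb integrin peptide tracer; top concentration of the series differs between compounds; % is set by controls: 0 for no effect and ±100 for the full control effect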
Calcium and integrin-binding protein 1 (Homo sapiens), sequence (Q99828 whole entry, looked up): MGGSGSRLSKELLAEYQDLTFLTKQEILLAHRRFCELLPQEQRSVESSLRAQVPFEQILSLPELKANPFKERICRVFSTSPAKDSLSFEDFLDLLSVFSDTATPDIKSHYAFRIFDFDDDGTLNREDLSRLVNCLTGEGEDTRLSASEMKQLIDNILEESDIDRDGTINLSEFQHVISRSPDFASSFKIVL
Procedure, shortened: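 Fluorescence polarization competition: CIB1-GST (1 uM final) preincubated with compound 15 min at room temperature, then FITC-labeled alphaIIb peptide (100 nM final) added for another 15 min. Polarization read at Ex 480/Em 540.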

[9] = qHTS to identify inhibitors of the type 1 interferon - major histocompatibility complex class I in skeletal muscle: primary screen against the NCATS Mechanism Interrogation Plate v5.0 (MIPE) Libary (AID 1347411);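 note: plate controls were vehicle for no effect and reference inhibitor for full effect; nearly all actives have a fitted effect of over 65% in size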
Procedure, shortened: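 Immortalized human myoblasts (C25cl48) with HiBit knocked into endogenous HLA-B*08:01 were stimulated with 4 ng/ml IFN-beta and given compounds in 11-point 1:3 titration from 46 uM. After 24 h at 37 C, lytic HiBiT luminescence was read.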

[10] = Primary qHTS for inhibitors of La Crosse Virus (LACV) - induced cell death in SH-SY5Y cells (AID 1508616);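 note: top concentration of the series differs between compounds; 0% = infected DMSO wells and 100% = uninfected DMSO wells; higher means more rescue of cells from virus-induced death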
Procedure, shortened: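 SH-SY5Y cells (6000/well) plated 24 h, then given compounds by pin transfer and LACV at 0.01 MOI for 6 days at 37C. Viability measured by ATPLite luminescence, normalized to infected DMSO and uninfected DMSO.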

[11] = Counterscreen qHTS for small molecule stabilizers of the endoplasmic reticulum resident proteome: GLuc-NoTag assay (AID 1508627);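 note: SH-SY5Y cells given compound then 100 nM thapsigargin to empty ER calcium; series mostly up to about 76 µM; 0% = thapsigargin alone and -100% = DMSO vehicle control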
Procedure, shortened: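 SH-SY5Y cells stably expressing constitutively secreted GLuc (no SERCaMP tag) were pre-incubated 5 h, treated with compound for 19 h, then 100 nM thapsigargin for 4 h at 37C; medium GLuc read by coelenterazine luminescence.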

[12] = Confirmatory qHTS for small molecule stabilizers of the endoplasmic reticulum resident proteome: Secreted ER Calcium Modulated Protein (SERCaMP) assay (AID 1508628); note: series mostly up to about 76 µM; % is set by controls: 0 for no effect and ±100 for the full control effect; nearly all actives have a fitted effect of over 40% in size
Procedure, shortened: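 SH-SY5Y cells stably expressing GLuc-SERCaMP, treated 16 h with compound (primary 1.53, 7.67, 38.3 uM; confirmation 11 concentrations, up to 76.6 uM), then 100 nM thapsigargin for 4 h. Secreted Gaussia luciferase in medium read by coelenterazine luminescence.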

[13] = Cell Viability qHTS for small molecule stabilizers of the endoplasmic reticulum resident proteome (AID 1508629); conditions: cell viability counter-screen, 100 nM thapsigargin for final 4 h;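 note: human SH-SY5Y neuroblastoma cells carrying the GLuc-SERCaMP reporter; compound exposure about 46 h in total before the viability read; % is set by controls: 0 for no effect and ±100 for the full control effect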

CCCCCCCCC(=O)NCc1ccc(O)c(OC)c1
inactive: Potency [1] | Potency [2] | outcome [3] | Potency [4] | Potency [5] | Potency [6] | Potency [7] | Potency [8]

C[C@@H]1CC[C@H]2[C@@H](C)C(=O)O[C@@H]3O[C@@]4(C)CC[C@@H]1[C@]32OO4
inactive: Potency [1] | Potency [9] | Potency [2] | outcome [3] | outcome [10] | Potency [8]

CNC(C)Cc1ccccc1OC (configuration not stated)
inactive: Potency [1] | Potency [2] | outcome [3] | Potency [4] | Potency [5] | Potency [6] | Potency [7] | outcome [10] | Potency [8]

CCN(CC)C(C)C(=O)c1ccccc1 (configuration not stated)
inactive: Potency [1] | Potency [2] | outcome [3]

CC(CC(C(N)=O)(c1ccccc1)c1ccccc1)N(C)C (configuration not stated)
inactive: Potency [1] | Potency [2] | outcome [3] | Potency [4] | Potency [5] | Potency [6] | Potency [7] | outcome [10] | Potency [8]

N#Cc1nn(-c2c(Cl)cc(C(F)(F)F)cc2Cl)c(N)c1S(=O)C(F)(F)F (configuration not stated)
inactive: Potency [1] | Potency [2] | outcome [3] | Potency [4] | Potency [5] | Potency [7] | outcome [10] | Potency [8]

NC(=O)OCCCc1ccccc1
inactive: Potency [1] | Potency [2] | outcome [3] | Potency [4] | Potency [5] | Potency [6] | Potency [7] | outcome [10] | Potency [8] | Potency [11] | Potency [12] | max response [13] 1.15%

C[N+]1(C)[C@@H]2CC[C@H]1CC(OC(=O)C(CO)c1ccccc1)C2 (some centres not stated)
inactive: Potency [1] | Potency [2] | outcome [3] | Potency [4] | Potency [5] | Potency [6] | Potency [7] | outcome [10] | Potency [8]

Cc1nnc2n1-c1sc(CCC(=O)N3CCOCC3)cc1C(c1ccccc1Cl)=NC2
inactive: Potency [1] | Potency [2] | outcome [3] | Potency [4] | Potency [5] | Potency [6] | Potency [7] | Potency [8]
